This is part of a sample that, as a whole, favours compounds with a hit. Of some 83,000 tested, about 20% had one in any assay.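 Single-concentration screen, 48 h exposure, 96-well plates. Endpoint: percent growth. Below 10 = active.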 Unmarked numbers belong to inactive results. Calls of active or inactive are those of the source.

Ten compounds from PubChem BioAssay (NCI) can be followed below.

Common to all, as to assay: NCI-60 one-dose screen, 48 h (100 = growth as untreated, 0 = no growth, -100 = all killed)
The test system of one experiment is NCI-H522 lung. As to conditions: 10 µM unless noted.
For a further experiment, the system named is A549/ATCC NSCLC. The settings on record: 10 µM unless noted.
Another experiment has as its system COLO 205 colon. The settings on record: 10 µM.
For another experiment, the system named is HT29 colon. The settings on record: 10 µM unless noted.
The next experiment has as its system SNB-75 CNS. As to conditions: 10 µM unless noted.
For a further experiment, the system named is PC-3 prostate. As to conditions: 10 µM unless noted.
In the next experiment the test system is SK-MEL-5 melanoma. As to conditions: 10 µM unless noted.
Another experiment relates to SK-MEL-28 melanoma. As to conditions: 10 µM unless noted.
The next experiment deals with CCRF-CEM leukemia. The settings on record: 10 µM unless noted.
For the next experiment, the system named is RPMI-8226 leukemia. As to conditions: 10 µM unless noted.
In a further experiment the test system is OVCAR-5 ovarian. As to conditions: 10 µM unless noted.
In a further experiment the test system is IGROV1 ovarian. The settings on record: 10 µM.
The next experiment concerns OVCAR-3 ovarian. The settings on record: 10 µM unless noted.
A further experiment has as its system HS 578T breast. As to conditions: 10 µM unless noted.
The next experiment has as its system EKVX NSCLC. The settings on record: 10 µM unless noted.
A further experiment concerns CAKI-1 renal. As to conditions: 10 µM unless noted.
Another experiment concerns SR leukemia. The settings on record: 10 µM.
Another experiment concerns MCF7 breast. The settings on record: 10 µM unless noted.

As for `CC1COC(=O)C1` (stereo not drawn), the growth in the experiment with NCI-H522 lung is 99.4%; with A549/ATCC NSCLC it was 101%; in the experiment on COLO 205 colon, 102%; in the experiment with HT29 colon, 98.2%; in the experiment with SNB-75 CNS, 81.9%; in the experiment on PC-3 prostate it was 102%. Further, the growth was 99.6% with SK-MEL-5 melanoma; 103% with SK-MEL-28 melanoma; 95.4% in the experiment on CCRF-CEM leukemia; 110% in the experiment with RPMI-8226 leukemia; 102% in the experiment with OVCAR-5 ovarian; 103% with IGROV1 ovarian. Also, the growth is 107% in the experiment on OVCAR-3 ovarian and 99.2% in the experiment with HS 578T breast.

In the case of `CC1(C)N=C(N)N=C(N)N1c1ccc(CCC(=O)Nc2cccc(S(=O)(=O)F)c2)cc1`, the growth in the experiment on NCI-H522 lung was 91.1%; in the experiment with A549/ATCC NSCLC, 44.6%; in the experiment on COLO 205 colon it was 93.4%; in the experiment on HT29 colon, 66.2%; with SNB-75 CNS, 59.5%; in the experiment with SK-MEL-5 melanoma, 32.9%. For the same compound, the growth is 103% in the experiment on SK-MEL-28 melanoma; 56.8% in the experiment with EKVX NSCLC; -5.98% (active) in the experiment with CAKI-1 renal; 35.6% with SR leukemia; 39.4% with IGROV1 ovarian; 114% with OVCAR-3 ovarian. For the same compound, the growth with HS 578T breast was 121%; in the experiment with MCF7 breast, 54.6%.

Turning to `S=P(NC1CCCCC1)(N1CC1)N1CC1`, the growth is 106% with NCI-H522 lung; 101% in the experiment with A549/ATCC NSCLC; 179% with COLO 205 colon; 93.2% in the experiment with SNB-75 CNS; 97% with SK-MEL-5 melanoma; 122% in the experiment with SK-MEL-28 melanoma. The growth was 102% in the experiment on EKVX NSCLC; 95.1% in the experiment with CAKI-1 renal; 104% in the experiment on SR leukemia; 76.7% in the experiment with RPMI-8226 leukemia; 104% in the experiment with OVCAR-5 ovarian; 97.3% with IGROV1 ovarian. For the same compound, the results for the growth with OVCAR-3 ovarian, in the experiment on HS 578T breast and in the experiment with MCF7 breast were 112%, 114% and 89%, respectively.

For `CC(C)Nc1ccc(Nc2ccccc2)cc1`, the growth in the experiment with NCI-H522 lung is 40.8%; with A549/ATCC NSCLC it was 24.1%; in the experiment with COLO 205 colon, 43.6%; in the experiment on HT29 colon, 7.96% (active); in the experiment on PC-3 prostate, 9.1% (active); with SK-MEL-5 melanoma, 57.9%. Further, the growth is 85.1% in the experiment on SK-MEL-28 melanoma; 29.4% in the experiment with EKVX NSCLC; 41.6% with CAKI-1 renal; 38.3% with CCRF-CEM leukemia; 51.2% in the experiment with SR leukemia; 11.5% in the experiment on RPMI-8226 leukemia. For the same compound, the growth is 65.1% with OVCAR-5 ovarian; 27% in the experiment with IGROV1 ovarian; 7.43% (active) in the experiment on OVCAR-3 ovarian; 17.9% in the experiment on HS 578T breast; 32% in the experiment with MCF7 breast.

For `CC(=O)N1N=C(c2ccccc2)CC1c1sc(N(CCCl)CCCl)nc1Cl` (stereo not drawn), the growth in the experiment with NCI-H522 lung was 72.2%; with A549/ATCC NSCLC, 86.3%; in the experiment on COLO 205 colon, 99.5%; with HT29 colon it was 93.9%; in the experiment with SNB-75 CNS, 83.1%; in the experiment on SK-MEL-5 melanoma it was 99.1%. Further, the growth in the experiment with SK-MEL-28 melanoma is 108%; in the experiment on EKVX NSCLC, 90.9%; in the experiment with CAKI-1 renal, 80.2%; with CCRF-CEM leukemia it was 93.5%; with SR leukemia, 86.4%; with OVCAR-5 ovarian, 98.4%. The figures for the growth in the experiment with OVCAR-3 ovarian, with HS 578T breast and with MCF7 breast were 96.4%, 88% and 95%, respectively.

`COc1ccc(C2SCC(=O)Nc3c2c(C)nn3-c2nc3ccc(C)cc3s2)cc1O` (stereo not drawn): the growth in the experiment with NCI-H522 lung was 1.68% (active); with A549/ATCC NSCLC, 29.3%; in the experiment with COLO 205 colon, 35.1%; with HT29 colon it was 10.5%; in the experiment with SNB-75 CNS, 32.6%; in the experiment with PC-3 prostate, 19.9%. The growth in the experiment with SK-MEL-5 melanoma was 16.6%; in the experiment with CAKI-1 renal it was 31.1%; with CCRF-CEM leukemia, 27.6%; in the experiment with SR leukemia it was 9.81% (active); in the experiment on RPMI-8226 leukemia it was 38.8%; with IGROV1 ovarian it was 52.7%. The figures for the growth with OVCAR-3 ovarian, in the experiment on HS 578T breast and with MCF7 breast were 5.66% (active), 42.2% and 15.4%, respectively.

Turning to `C[C@]12CC[C@H](OC3OC(O)C(O)C(O)C3O)C=C1CCC1C2CC[C@]2(C)[C@@H](c3ccc(=O)oc3)CC[C@]12O` (stereo partly drawn), the growth is -61.4% (active) in the experiment with NCI-H522 lung; 102% with A549/ATCC NSCLC; -85.1% (active) with COLO 205 colon; -84.5% (active) in the experiment on HT29 colon; -53.2% (active) in the experiment on SNB-75 CNS; -12.2% (active) in the experiment with PC-3 prostate. The growth in the experiment with SK-MEL-5 melanoma was -96.3% (active); in the experiment on SK-MEL-28 melanoma, -82.9% (active); with EKVX NSCLC, -86.6% (active); in the experiment with CAKI-1 renal it was -62.6% (active); in the experiment with CCRF-CEM leukemia it was -33.8% (active); with SR leukemia, -42.7% (active). For the same compound, the growth is -20.5% (active) with RPMI-8226 leukemia; -12.1% (active) in the experiment on IGROV1 ovarian; -99.2% (active) with OVCAR-3 ovarian; 9.56% (active) in the experiment on HS 578T breast; -64.3% (active) in the experiment on MCF7 breast.

Regarding `O=C(O)c1nn(Cc2ccc(Cl)cc2)c2ccccc12`, the growth in the experiment on NCI-H522 lung is 96.8%; in the experiment on A549/ATCC NSCLC, 102%; in the experiment with COLO 205 colon, 111%; in the experiment on HT29 colon, 118%; in the experiment with SNB-75 CNS it was 95.9%; with PC-3 prostate it was 98.7%. For the same compound, the growth with SK-MEL-5 melanoma was 97.2%; in the experiment with SK-MEL-28 melanoma, 119%; in the experiment on CCRF-CEM leukemia, 98.7%; in the experiment with SR leukemia, 97.3%; with RPMI-8226 leukemia, 98.4%; in the experiment on OVCAR-5 ovarian it was 108%. Besides, the growth with IGROV1 ovarian is 122%; in the experiment with OVCAR-3 ovarian, 132%; in the experiment with HS 578T breast, 105%; in the experiment on MCF7 breast, 99.7%.

Turning to `Cc1ccccc1O`, the growth in the experiment on NCI-H522 lung was 99%; in the experiment with A549/ATCC NSCLC, 100%; with COLO 205 colon, 105%; with HT29 colon it was 110%; with PC-3 prostate, 96.4%; in the experiment on SK-MEL-5 melanoma it was 106%. Also, the growth was 111% with SK-MEL-28 melanoma; 111% in the experiment with EKVX NSCLC; 96.2% in the experiment on CAKI-1 renal; 103% with CCRF-CEM leukemia; 128% in the experiment on SR leukemia; 121% in the experiment with OVCAR-5 ovarian. Also, the growth in the experiment on OVCAR-3 ovarian is 130%; in the experiment on MCF7 breast, 119%.

With `COc1cc2c(cc1OC)CN(C)C(C)C2` (stereo not drawn), the growth with A549/ATCC NSCLC was 93.6%; in the experiment with COLO 205 colon it was 102%; with HT29 colon, 93.2%; with SNB-75 CNS, 87.3%; in the experiment with PC-3 prostate it was 97.4%; with SK-MEL-5 melanoma, 101%. Moreover, the growth is 109% in the experiment on EKVX NSCLC; 101% in the experiment on CAKI-1 renal; 100% with CCRF-CEM leukemia; 101% in the experiment with SR leukemia; 105% in the experiment on RPMI-8226 leukemia; 101% in the experiment on OVCAR-5 ovarian. In addition, the growth with IGROV1 ovarian is 111%; in the experiment on OVCAR-3 ovarian, 113%; in the experiment with HS 578T breast, 107%; in the experiment with MCF7 breast, 95.5%.
